Test results reported in the supplement of paper PMC13380429.

Legend:
[1] = test system: Vero E6 infected with SARS-CoV-2; experiment: morphology score (similarity to uninfected cells); higher = more like uninfected cells; settings: 24 h
[2] = test system: Vero E6 infected with SARS-CoV-2; experiment: SARS-CoV-2 infection rate relative to infected DMSO; higher = more infection, active = 60 or less; settings: 24 h

SMILES | morphology score [1] | SARS-CoV-2 infection rate [2]
C[C@H]1[C@H](C)CC[C@]2(C(=O)O)CC[C@]3(C)C(=CC[C@@H]4[C@@]5(C)C[C@@H](O)[C@H](O)C(C)(C)[C@@H]5CC[C@]43C)[C@H]12 [corosolic-acid] (10 µM) | -0.302 | 116% (inactive)
O=C(O)COC(=O)Cc1ccccc1Nc1c(Cl)cccc1Cl [aceclofenac] (10 µM) | -0.0479 | 110% (inactive)
N#Cc1ccc(NCCNCC(=O)N2CCC[C@H]2C#N)nc1 (10 µM) | -0.0945 | 114% (inactive)
CN[C@H]1CC[C@@H](c2ccc(Cl)c(Cl)c2)c2ccccc21 (0.833333 µM) | 0.143 | 89.5% (inactive)
Nc1ccc(O)c(C(=O)O)c1 [mesalazine] (10 µM) | 0.0799 | 93.5% (inactive)
C[C@]12CCC(=O)C=C1[C@@H]1C[C@@H]1[C@H]1[C@@H]3[C@@H]4C[C@@H]4[C@@]4(CCC(=O)O4)[C@@]3(C)CC[C@@H]12 [drospirenone] (10 µM) | 0.176 | 101% (inactive)
CNCc1ccc(-c2[nH]c3cc(F)cc4c3c2CCNC4=O)cc1 [rucaparib] (10 µM) | 0.234 | 83% (inactive)
Cc1cc(C)cc(C(=O)NOCCCCCC(=O)NO)c1 (10 µM) | -0.485 | 124% (inactive)
Oc1ccc(C(O)CNCCCCCCNCC(O)c2ccc(O)c(O)c2)cc1O (stereo unspecified) [hexoprenaline] (10 µM) | 0.0624 | 116% (inactive)
C=C1CC[C@H](O)C/C1=C/C=C1\CCC[C@]2(C)[C@@H]([C@H](C)CCCC(C)(C)O)CC[C@@H]12 [calcifediol] (10 µM) | -0.0147 | 115% (inactive)
C[C@@H](CN1CCC(Cc2ccccc2)CC1)[C@@H](O)c1ccc(O)cc1 (10 µM) | 0.157 | 98.5% (inactive)
CCc1ccc(Cc2ccc3c(c2)[C@]2(OC3)O[C@H](CO)[C@@H](O)[C@H](O)[C@H]2O)cc1 [tofogliflozin] (10 µM) | 0.023 | 94.5% (inactive)
CCCc1nc(C)c2c(=O)nc(-c3cc(S(=O)(=O)N4CCN(CC)CC4)ccc3OCC)[nH]n12 [vardenafil] (10 µM) | 0.227 | 97.5% (inactive)
N.N.[Cl][Pt][Cl] [cisplatin] (10 µM) | 0.0556 | 111% (inactive)
CCN(CC)C(=O)[C@@]1(c2ccccc2)C[C@H]1CN [milnacipran] (10 µM) | 0.0186 | 105% (inactive)
Cc1ccc2c(N3CCN(CCc4cccc(N5CCNC5=O)c4)CC3)cccc2n1 (10 µM) | 0.325 | 84% (inactive)
CC1(C)S[C@@H]2[C@H](NC(=O)C(C(=O)O)c3ccccc3)C(=O)N2[C@H]1C(=O)O (stereo partly specified) [carbenicillin] (10 µM) | 0.0766 | 104% (inactive)
COC(=O)c1ccc(O)cc1 [methylparaben] (10 µM) | -0.112 | 114% (inactive)
CCN(CC)CCNC(=O)COc1ccc(OC)cc1 [mefexamide] (10 µM) | 0.0556 | 113% (inactive)

SMILES | morphology score [1] | SARS-CoV-2 infection rate [2]
CCCC[P+](CCCC)(CCCC)Cc1ccc(NC(=O)[C@H](Cc2ccc3ccccc3c2)N/C(=N/C2CCCCC2)NC2CCCCC2)cc1 (10 µM) | 0.122 | 92% (inactive)
O=C(NNc1nc2cc(F)ccc2n2cccc12)c1cnccn1 (10 µM) | 0.0623 | 105% (inactive)
CC(=O)OCC(=O)[C@@]12OC3(CCCC3)O[C@@H]1C[C@H]1[C@@H]3CCC4=CC(=O)C=C[C@]4(C)[C@@]3(F)[C@@H](O)C[C@@]12C [amcinonide] (10 µM) | 0.114 | 110% (inactive)
Cn1c(=O)c2c(ncn2CC(=O)Nc2ccc(-c3ccccc3)nn2)n(C)c1=O (10 µM) | 0.382 | 80.5% (inactive)
Cc1ncc(Cl)cc1NCc1ccc(C(=O)N[C@@H](CC2CCCC2)C(=O)NC2CC2)s1 (10 µM) | 0.0746 | 106% (inactive)
CCCN1C[C@H](CSC)C[C@@H]2c3cccc4[nH]cc(c34)C[C@H]21 [pergolide] (10 µM) | 0.343 | 78% (inactive)
Cc1ccc(CC2(O)CCN(CCOc3ccc(O)cc3)CC2)cc1 (10 µM) | -0.0871 | 111% (inactive)
CCCOc1ccc2[nH]c(NC(=O)OC)nc2c1 [oxibendazole] (10 µM) | -0.158 | 118% (inactive)
C[C@@H]1NC(=O)[C@@H](N)CNC(=O)[C@H](C2CCNC(=N)N2)NC(=O)/C(=C/NC(N)=O)NC(=O)[C@H](CNC(=O)CC(N)CCCN)NC1=O.N=C1NCC[C@H]([C@@H]2NC(=O)/C(=C/NC(N)=O)NC(=O)[C@H](CNC(=O)C[C@@H](N)CCCN)NC(=O)[C@H](CO)NC(=O)[C@@H](N)CNC2=O)N1 [capreomycin] (10 µM) | 0.148 | 100% (inactive)
CCc1nc(-c2cccc(C)c2)c(-c2ccnc(NC(=O)c3ccccc3)c2)s1 (10 µM) | 0.171 | 104% (inactive)
O=C(CCCCC(=O)Nc1c(I)cc(I)c(C(=O)O)c1I)Nc1c(I)cc(I)c(C(=O)O)c1I [iodipamide] (10 µM) | 0.0415 | 93% (inactive)
O=C(O)CCC(=O)C(=O)O [2-oxoglutaric-acid] (10 µM) | -0.135 | 110% (inactive)
OC[C@H]1NC[C@@H](O)[C@@H](O)[C@@H]1O [1-deoxymannojirimycin] (10 µM) | -0.0915 | 102% (inactive)
CC(C)C(=O)Oc1ccc(CO)cc1[C@H](CCN(C(C)C)C(C)C)c1ccccc1 [fesoterodine] (10 µM) | 0.096 | 108% (inactive)
OCCOc1ccc(/C(=C(/CCCl)c2ccccc2)c2ccccc2)cc1 [ospemifene] (10 µM) | 0.19 | 97.5% (inactive)
CO[C@@]1(NC(=O)CSCC#N)C(=O)N2C(C(=O)O)=C(CSc3nnnn3C)CS[C@@H]21 [cefmetazole] (10 µM) | 0.148 | 98.5% (inactive)
CC(C)[C@H](C(=O)Nc1ccc(C(=O)NO)cc1)c1ccccc1 (10 µM) | 0.0602 | 104% (inactive)
NCCCCCC(O)(P(=O)(O)O)P(=O)(O)O [neridronic-acid] (10 µM) | 0.208 | 91% (inactive)
COC(=O)/C=C/C(=O)OCCN1C(=O)CCC1=O [diroximel-fumarate] (10 µM) | 0.0691 | 101% (inactive)
